In assay [1] the target is Death-associated protein kinase 1 (Homo sapiens) (UniProt P53355). Conditions: at 1 µM.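 Also: each value is a mean inhibition figure.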
Assay [2] addresses T1, Serine/threonine-protein kinase DCLK2 (Homo sapiens) (UniProt Q8N568).
T1 sequence (whole entry): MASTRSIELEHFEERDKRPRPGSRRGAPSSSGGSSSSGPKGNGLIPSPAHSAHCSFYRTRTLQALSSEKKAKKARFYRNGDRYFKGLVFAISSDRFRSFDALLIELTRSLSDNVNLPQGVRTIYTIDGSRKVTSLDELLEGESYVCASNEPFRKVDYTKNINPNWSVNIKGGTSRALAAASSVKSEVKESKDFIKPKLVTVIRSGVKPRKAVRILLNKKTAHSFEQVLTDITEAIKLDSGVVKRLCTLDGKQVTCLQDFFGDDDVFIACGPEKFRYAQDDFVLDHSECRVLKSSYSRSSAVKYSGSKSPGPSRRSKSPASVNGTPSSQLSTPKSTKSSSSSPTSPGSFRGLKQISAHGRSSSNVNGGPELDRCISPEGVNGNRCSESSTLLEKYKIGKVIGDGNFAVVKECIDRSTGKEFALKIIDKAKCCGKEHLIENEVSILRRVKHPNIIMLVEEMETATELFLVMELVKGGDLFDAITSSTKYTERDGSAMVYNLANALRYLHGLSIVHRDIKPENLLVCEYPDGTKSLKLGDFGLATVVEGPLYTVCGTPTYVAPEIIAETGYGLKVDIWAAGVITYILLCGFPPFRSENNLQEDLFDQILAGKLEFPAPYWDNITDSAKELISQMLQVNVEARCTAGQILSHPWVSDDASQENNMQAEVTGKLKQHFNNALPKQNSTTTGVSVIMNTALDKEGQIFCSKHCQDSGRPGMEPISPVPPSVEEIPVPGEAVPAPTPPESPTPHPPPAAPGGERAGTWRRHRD
The conditions noted are these: at 0.1 µM.

The target in assay [3] is T1, Serine/threonine-protein kinase DCLK2 (Homo sapiens). Conditions: at 1 µM.
Assay [4] deals with MAP kinase-activated protein kinase 2 (Homo sapiens) (UniProt P49137). Conditions: at 0.1 µM.
Chain of MAP kinase-activated protein kinase 2 (Homo sapiens) (P49137 whole entry, looked up): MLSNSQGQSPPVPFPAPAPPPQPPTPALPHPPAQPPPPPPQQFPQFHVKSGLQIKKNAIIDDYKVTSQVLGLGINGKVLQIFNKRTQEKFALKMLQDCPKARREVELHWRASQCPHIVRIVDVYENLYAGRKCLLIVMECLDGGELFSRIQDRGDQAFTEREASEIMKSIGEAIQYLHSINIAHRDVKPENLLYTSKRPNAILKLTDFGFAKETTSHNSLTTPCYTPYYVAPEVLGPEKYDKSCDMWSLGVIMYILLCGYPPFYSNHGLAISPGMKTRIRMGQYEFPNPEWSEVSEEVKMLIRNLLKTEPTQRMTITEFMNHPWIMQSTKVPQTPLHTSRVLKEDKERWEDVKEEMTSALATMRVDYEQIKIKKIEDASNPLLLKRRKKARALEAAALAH
The target is the same in assay [5]. The conditions noted are these: at 1 µM.
Assay [6] has as its target MAP kinase-activated protein kinase 3 (Homo sapiens) (UniProt Q16644). Conditions: at 0.1 µM.
Assay [7] has the same target. Conditions: at 1 µM.
Assay [8] addresses Serine/threonine-protein kinase MARK1 (Homo sapiens) (UniProt Q9P0L2). The conditions noted are these: at 0.1 µM.
The target is the same in assay [9]. The conditions noted are these: at 1 µM.
Assay [10] concerns the target MAP/microtubule affinity-regulating kinase 3 (Homo sapiens) (UniProt P27448). Conditions: at 0.1 µM.
For assay [11] the target is unchanged. Conditions: at 1 µM.
The target of assay [12] is T2, MAP/microtubule affinity-regulating kinase 4 (Homo sapiens) (UniProt Q96L34).
T2 sequence (whole entry): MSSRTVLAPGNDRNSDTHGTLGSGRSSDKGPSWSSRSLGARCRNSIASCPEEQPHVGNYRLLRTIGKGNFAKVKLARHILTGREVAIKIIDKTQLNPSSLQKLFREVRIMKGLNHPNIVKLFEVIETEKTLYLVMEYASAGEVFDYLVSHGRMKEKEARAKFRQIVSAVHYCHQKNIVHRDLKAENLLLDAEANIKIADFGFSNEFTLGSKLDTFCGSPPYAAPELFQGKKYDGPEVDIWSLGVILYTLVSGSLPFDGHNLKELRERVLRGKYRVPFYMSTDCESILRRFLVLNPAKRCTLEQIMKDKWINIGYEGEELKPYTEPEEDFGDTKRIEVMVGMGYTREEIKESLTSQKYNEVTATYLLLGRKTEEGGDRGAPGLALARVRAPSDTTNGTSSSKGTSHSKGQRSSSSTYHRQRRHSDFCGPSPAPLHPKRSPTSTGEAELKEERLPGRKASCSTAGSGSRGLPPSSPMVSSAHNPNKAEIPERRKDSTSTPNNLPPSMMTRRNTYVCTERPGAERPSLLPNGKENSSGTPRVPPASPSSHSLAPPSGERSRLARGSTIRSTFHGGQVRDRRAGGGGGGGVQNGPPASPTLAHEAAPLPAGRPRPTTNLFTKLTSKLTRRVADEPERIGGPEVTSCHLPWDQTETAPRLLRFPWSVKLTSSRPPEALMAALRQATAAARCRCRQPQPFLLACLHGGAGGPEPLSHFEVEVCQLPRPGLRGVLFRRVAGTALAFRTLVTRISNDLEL
The conditions noted are these: at 0.1 µM.

Assay [13] deals with T2, MAP/microtubule affinity-regulating kinase 4 (Homo sapiens). The conditions noted are these: at 1 µM.
In assay [14] the target is Maternal embryonic leucine zipper kinase (Homo sapiens) (UniProt Q14680). The conditions noted are these: at 0.1 µM.
Chain of Maternal embryonic leucine zipper kinase (Homo sapiens) (Q14680 whole entry, looked up): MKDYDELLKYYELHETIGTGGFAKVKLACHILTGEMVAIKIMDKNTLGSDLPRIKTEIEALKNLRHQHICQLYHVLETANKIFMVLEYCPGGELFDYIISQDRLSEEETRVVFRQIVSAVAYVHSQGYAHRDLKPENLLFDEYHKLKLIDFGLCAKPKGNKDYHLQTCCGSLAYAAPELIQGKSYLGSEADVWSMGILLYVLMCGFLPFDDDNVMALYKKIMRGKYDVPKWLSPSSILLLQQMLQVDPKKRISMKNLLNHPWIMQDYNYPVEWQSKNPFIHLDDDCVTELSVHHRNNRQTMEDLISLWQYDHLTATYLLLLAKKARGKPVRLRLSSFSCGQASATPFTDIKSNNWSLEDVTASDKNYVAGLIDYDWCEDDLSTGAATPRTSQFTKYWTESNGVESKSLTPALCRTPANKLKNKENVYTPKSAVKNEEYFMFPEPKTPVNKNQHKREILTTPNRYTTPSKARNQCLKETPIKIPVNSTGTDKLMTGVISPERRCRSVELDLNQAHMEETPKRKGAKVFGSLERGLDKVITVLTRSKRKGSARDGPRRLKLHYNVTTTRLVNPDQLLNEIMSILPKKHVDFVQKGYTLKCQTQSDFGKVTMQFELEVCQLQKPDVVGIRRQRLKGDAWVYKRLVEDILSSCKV
Assay [15] has the same target. The conditions noted are these: at 1 µM.
Assay [16] has as its target MAP kinase-interacting serine/threonine-protein kinase 1 (Homo sapiens) (UniProt Q9BUB5). The conditions noted are these: at 0.1 µM.
Assay [17] shares this target. The conditions noted are these: at 1 µM.
Assay [18] concerns the target MAP kinase-interacting serine/threonine-protein kinase 2 (Homo sapiens) (UniProt Q9HBH9). Conditions: at 0.1 µM.
For assay [19] the target is unchanged. Conditions: at 1 µM.
Assay [20] concerns the target Serine/threonine-protein kinase MARK2 (Homo sapiens) (UniProt Q7KZI7). The conditions noted are these: at 0.1 µM.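 Also: mean percent inhibition of PAR-1Balpha kinase activity, reported from the GSK PKIS screen.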

Chain of MAP/microtubule affinity-regulating kinase 3 (Homo sapiens) (P27448 whole entry, looked up): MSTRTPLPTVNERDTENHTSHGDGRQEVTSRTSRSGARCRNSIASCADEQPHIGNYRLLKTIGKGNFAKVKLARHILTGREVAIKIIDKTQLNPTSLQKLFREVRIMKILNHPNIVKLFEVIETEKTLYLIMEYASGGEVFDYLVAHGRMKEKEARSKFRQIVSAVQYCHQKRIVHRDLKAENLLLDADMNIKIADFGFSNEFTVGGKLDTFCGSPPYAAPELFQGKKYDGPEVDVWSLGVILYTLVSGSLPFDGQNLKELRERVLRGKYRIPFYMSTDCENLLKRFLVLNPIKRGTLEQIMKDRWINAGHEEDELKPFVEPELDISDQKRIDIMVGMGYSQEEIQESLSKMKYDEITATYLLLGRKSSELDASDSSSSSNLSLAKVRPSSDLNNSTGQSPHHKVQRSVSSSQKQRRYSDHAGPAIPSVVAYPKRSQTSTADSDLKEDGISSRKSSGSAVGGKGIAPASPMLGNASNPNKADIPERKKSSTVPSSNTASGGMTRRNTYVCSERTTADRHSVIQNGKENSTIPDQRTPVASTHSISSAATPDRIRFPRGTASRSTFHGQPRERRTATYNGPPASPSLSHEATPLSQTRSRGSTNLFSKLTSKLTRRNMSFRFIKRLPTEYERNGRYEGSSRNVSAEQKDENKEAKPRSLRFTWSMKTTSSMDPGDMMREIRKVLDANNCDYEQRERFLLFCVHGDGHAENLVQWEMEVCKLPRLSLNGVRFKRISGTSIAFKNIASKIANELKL
Chain of MAP kinase-interacting serine/threonine-protein kinase 1 (Homo sapiens) (Q9BUB5 whole entry, looked up): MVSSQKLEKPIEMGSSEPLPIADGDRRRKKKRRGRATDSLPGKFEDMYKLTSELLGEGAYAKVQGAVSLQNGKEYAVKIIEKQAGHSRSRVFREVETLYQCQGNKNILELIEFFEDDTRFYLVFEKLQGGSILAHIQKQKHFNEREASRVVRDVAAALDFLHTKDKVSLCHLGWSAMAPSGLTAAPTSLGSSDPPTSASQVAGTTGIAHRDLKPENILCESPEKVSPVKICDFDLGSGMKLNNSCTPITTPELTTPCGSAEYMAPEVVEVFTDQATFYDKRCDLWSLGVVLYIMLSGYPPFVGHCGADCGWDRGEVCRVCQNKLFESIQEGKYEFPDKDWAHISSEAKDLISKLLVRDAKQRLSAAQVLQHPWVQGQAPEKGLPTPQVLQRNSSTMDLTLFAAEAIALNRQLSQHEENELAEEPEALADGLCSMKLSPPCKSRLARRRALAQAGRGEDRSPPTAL
Chain of MAP kinase-interacting serine/threonine-protein kinase 2 (Homo sapiens) (Q9HBH9 whole entry, looked up): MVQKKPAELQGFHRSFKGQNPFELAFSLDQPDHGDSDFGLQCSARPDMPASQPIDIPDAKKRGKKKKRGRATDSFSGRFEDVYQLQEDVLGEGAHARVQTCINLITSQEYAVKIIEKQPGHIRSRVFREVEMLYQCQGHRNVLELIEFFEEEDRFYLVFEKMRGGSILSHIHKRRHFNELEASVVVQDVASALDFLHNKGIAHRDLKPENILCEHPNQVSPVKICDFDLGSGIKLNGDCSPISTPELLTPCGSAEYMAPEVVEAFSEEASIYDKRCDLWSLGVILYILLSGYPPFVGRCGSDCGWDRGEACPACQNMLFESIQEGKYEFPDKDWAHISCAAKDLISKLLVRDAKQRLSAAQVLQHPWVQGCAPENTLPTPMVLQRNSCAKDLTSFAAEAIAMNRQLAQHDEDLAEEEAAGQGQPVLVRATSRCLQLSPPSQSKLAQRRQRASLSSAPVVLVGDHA
Chain of MAP kinase-activated protein kinase 3 (Homo sapiens) (Q16644 whole entry, looked up): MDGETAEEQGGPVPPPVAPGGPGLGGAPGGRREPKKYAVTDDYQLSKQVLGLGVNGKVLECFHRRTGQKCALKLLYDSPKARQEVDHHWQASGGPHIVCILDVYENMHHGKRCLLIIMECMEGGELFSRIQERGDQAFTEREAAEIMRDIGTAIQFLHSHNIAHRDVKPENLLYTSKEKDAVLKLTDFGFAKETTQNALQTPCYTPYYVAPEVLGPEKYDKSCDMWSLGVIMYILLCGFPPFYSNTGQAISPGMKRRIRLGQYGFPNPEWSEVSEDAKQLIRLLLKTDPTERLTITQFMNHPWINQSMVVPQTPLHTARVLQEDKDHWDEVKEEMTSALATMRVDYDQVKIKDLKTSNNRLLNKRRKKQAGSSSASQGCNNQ
Chain of Serine/threonine-protein kinase MARK2 (Homo sapiens) (Q7KZI7 whole entry): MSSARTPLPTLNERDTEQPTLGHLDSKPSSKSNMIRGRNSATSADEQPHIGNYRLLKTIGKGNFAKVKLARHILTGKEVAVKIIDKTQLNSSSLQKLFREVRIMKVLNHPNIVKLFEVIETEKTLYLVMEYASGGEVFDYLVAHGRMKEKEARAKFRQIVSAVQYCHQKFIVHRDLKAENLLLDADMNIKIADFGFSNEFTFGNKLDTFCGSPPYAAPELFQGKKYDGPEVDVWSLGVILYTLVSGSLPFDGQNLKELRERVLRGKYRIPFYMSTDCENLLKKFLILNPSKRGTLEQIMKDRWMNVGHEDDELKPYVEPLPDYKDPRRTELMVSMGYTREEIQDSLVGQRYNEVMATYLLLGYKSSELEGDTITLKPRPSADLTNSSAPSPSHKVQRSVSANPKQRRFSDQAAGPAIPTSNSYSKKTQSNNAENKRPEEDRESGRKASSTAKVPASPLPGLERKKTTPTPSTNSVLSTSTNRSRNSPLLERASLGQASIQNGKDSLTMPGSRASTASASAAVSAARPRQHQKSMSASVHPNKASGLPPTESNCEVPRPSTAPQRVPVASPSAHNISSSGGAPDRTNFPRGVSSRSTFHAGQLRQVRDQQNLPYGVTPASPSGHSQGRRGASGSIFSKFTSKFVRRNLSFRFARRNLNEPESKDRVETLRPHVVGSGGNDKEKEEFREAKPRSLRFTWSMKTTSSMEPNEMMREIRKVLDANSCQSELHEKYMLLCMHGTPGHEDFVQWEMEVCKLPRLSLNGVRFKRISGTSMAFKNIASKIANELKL
Chain of Serine/threonine-protein kinase MARK1 (Homo sapiens) (Q9P0L2 whole entry, looked up): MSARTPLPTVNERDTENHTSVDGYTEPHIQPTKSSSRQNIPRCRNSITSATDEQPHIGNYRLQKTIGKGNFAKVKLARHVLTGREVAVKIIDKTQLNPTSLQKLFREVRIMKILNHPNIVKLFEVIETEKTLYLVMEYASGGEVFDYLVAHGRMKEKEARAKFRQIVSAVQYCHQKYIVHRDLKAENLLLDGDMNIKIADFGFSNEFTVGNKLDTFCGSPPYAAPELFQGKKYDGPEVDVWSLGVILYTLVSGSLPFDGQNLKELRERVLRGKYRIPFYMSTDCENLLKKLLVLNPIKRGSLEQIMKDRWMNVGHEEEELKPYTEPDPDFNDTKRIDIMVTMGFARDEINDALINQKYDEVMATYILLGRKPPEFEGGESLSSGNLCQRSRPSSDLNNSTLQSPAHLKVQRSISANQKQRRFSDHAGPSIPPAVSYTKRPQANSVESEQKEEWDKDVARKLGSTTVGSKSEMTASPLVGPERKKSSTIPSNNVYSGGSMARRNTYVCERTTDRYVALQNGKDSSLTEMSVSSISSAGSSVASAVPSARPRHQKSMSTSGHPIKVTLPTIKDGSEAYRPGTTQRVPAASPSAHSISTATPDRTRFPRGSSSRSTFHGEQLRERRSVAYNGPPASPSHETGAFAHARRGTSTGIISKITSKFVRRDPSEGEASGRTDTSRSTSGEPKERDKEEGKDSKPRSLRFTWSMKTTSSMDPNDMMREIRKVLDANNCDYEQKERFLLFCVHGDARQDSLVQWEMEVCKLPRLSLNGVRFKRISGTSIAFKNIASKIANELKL

For orientation: inhibition means the drop in the measured response relative to a control, in per cent. For the compound `c1ccc(-c2nc3n(c2-c2ccc4c(c2)OCO4)CCC3)nc1`, the inhibition in [1] amounted to 1.91%; in [2], 0.33%; in assay [3], 2.8%; in assay [4] it was 1.38%; in [5] it was 1.27%; in assay [6], 3.55%. Further, the inhibition in assay [7] came to 3.33%; in assay [8], 1.87%; in assay [9], 4.07%; in assay [10], 2.01%; in assay [11], 4.15%; in assay [12], 1.03%. In addition, the inhibition turned out to be 2.7% in assay [13]; 2.58% in assay [14]; 4.77% in assay [15]; 1.71% in assay [16]; 3.75% in assay [17]; 0.98% in [18]. The inhibition in [19] was -0.19%; in assay [20], 2.71%.

Regarding `Cc1cccc2c1NC(=O)/C2=N\Nc1ccc(S(N)(=O)=O)cc1`, the inhibition in assay [1] came to 4.75%; in [2], 0.74%; in assay [3], 2.14%; in [4] it was 1.37%; in [5], 1.1%; in [6] it was 2.44%. Also, the inhibition in assay [7] amounted to 2.04%; in [8], 1.81%; in assay [9], 3.2%; in [10] it was 2.64%; in assay [11] it was 2.38%; in assay [12] it was 1.25%. Further, the inhibition was 2.15% in assay [13]; 3.77% in assay [14]; 2.1% in assay [15]; 1.62% in assay [16]; 2.53% in assay [17]; 0.84% in assay [18]. Moreover, the inhibition amounted to 1.26% in [19] and 0.47% in [20].

`CCCN1CCC(c2ccc(Nc3nc(Nc4cc(F)ccc4C(N)=O)c4cc[nH]c4n3)c(OC)c2)CC1`: the inhibition in assay [1] came out at 50%; in [2], 1.99%; in assay [3], 8.21%; in [4] it was 1.84%; in assay [5], 3.23%; in assay [6] it was 5.33%. Besides, the inhibition was found to be 11.9% in assay [7]; 9.11% in assay [8]; 50.1% in [9]; 12.2% in assay [10]; 66.6% in [11]; 7.27% in assay [12]. In addition, the inhibition in assay [13] turned out to be 42.6%; in assay [14], 21.7%; in assay [15] it was 78.7%; in assay [16], 5.57%; in assay [17] it was 10.7%; in assay [18], 3.26%. Also, the inhibition stood at 7.76% in assay [19] and 7.99% in assay [20].

Consider `CC1=C(C(=O)Nc2cc(Cl)c3[nH]ncc3c2)C(c2ccc(C(F)(F)F)cc2)CC(=O)N1` (stereo not given), for which the inhibition came to 10% in [1]; 3.55% in assay [2]; 2.36% in [3]; 4.51% in assay [4]; 4.3% in assay [5]; 9.27% in assay [6]. For the same compound, the inhibition is 9.12% in assay [7]; 3.77% in assay [8]; 6.87% in [9]; 3.36% in assay [10]; 9.91% in assay [11]; 1.64% in assay [12]. Also, the inhibition in [13] stood at 3.1%; in assay [14] it was 5.47%; in assay [15] it was 7.81%; in [16], 2.74%; in assay [17] it was 7.79%; in assay [18] it was 2.19%. The results for the inhibition in [19] and in assay [20] were 5.02% and 1.6%, respectively.

Turning to `COc1cc(N2CCN(C(C)C)CC2)ccc1Nc1nc(Nc2ccc(F)cc2C(N)=O)c2cc[nH]c2n1`, the inhibition in [1] was 46%; in assay [2] it was -0.62%; in assay [3] it was 8.47%; in assay [4], 0.94%; in assay [5], 5.03%; in assay [6], 3.04%. Further, the inhibition was 7.11% in assay [7]; 7.7% in [8]; 47.7% in assay [9]; 12.3% in assay [10]; 67.4% in assay [11]; 4.23% in assay [12]. Moreover, the inhibition in assay [13] stood at 37.8%; in assay [14], 18%; in assay [15], 78.3%; in [16], 0.9%; in assay [17], 1.83%; in [18], 1.81%. In addition, the inhibition in assay [19] was 8.99%; in assay [20], 5.75%.

In the case of `Fc1ccc(-c2cc(-c3c[nH]nc3-c3ccccn3)ccn2)cc1`, the inhibition is 3.05% in assay [1]; 1.09% in [2]; -1.86% in assay [3]; 2.53% in [4]; 2.72% in assay [5]; 7.67% in [6]. The inhibition in [7] is 18.4%; in [8], 4.11%; in assay [9], 3.39%; in assay [10], 2.52%; in assay [11], 0.81%; in [12], 1.12%. Besides, the inhibition in [13] was 1.84%; in assay [14], 0.52%; in assay [15], 7.4%; in assay [16] it was 4.46%; in assay [17], 10.4%; in assay [18], 2.83%. The inhibition is 6.06% in [19] and -3.26% in assay [20].

The values are drawn from ChEMBL document CHEMBL1961873, “Compounds: GSK PKIS; Assays: Nanosyn kinase panel” (2012).
